According to PubChem BioAssay AID602292 (National Center for Advancing Translational Sciences (NCATS), 2012):
Out of some 1,300 compounds screened, about 380 (29%) were called active. About 37% were inconclusive and are not listed. Calls come from the whole dose curve; as a rule, active = well fitted inhibition curve with a large enough effect; inconclusive = small, poorly fitted or top-dose-only effect; inactive = flat fitted curve, though single readings scatter. This is one part of the list. Where a call stands in place of a potency, no number is given.

Each compound was assayed against Thyrotropin receptor (Homo sapiens) (UniProt P16473) (assay: qHTS for antagonists of the Thyroid Stimulation Hormone Receptor: Hit Validation in Primary Screen). Settings: TSHR-expressing cells, cAMP antagonist mode; series mostly up to 58 µM.
Thyrotropin receptor (Homo sapiens), sequence (P16473 whole entry, looked up): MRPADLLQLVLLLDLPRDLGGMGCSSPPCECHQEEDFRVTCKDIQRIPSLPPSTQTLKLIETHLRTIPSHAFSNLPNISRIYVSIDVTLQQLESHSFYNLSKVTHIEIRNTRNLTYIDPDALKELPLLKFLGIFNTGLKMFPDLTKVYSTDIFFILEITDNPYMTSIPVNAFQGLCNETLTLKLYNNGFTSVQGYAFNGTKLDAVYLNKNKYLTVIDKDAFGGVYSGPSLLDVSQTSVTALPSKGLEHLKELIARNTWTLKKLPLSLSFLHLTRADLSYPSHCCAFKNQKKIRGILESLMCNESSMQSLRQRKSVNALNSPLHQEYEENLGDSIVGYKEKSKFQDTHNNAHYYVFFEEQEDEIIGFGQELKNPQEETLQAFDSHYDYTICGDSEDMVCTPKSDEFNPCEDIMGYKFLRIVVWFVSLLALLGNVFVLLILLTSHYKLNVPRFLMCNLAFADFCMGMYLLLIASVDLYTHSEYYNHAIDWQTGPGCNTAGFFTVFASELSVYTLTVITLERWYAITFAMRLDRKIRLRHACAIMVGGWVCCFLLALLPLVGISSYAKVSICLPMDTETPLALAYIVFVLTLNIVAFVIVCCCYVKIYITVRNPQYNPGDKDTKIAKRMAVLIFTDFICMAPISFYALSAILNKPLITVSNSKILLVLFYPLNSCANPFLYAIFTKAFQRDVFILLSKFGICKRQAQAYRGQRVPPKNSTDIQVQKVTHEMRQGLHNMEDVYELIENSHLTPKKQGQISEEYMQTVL
In short: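 TSHR-expressing cells were pretreated with compound, then stimulated with TSH at EC80 (4nM final) for 2 hours at 37 deg C. Cellular cAMP measured by competitive HTRF (anti-cAMP cryptate, cAMP-d2) after 30 min at room temperature.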
Note: nearly all actives have a fitted effect of over 80% in size.
Potency is the fitted concentration of half-maximal effect.

SMILES | Potency
COc1cccc(O)c1CN1CCC(C(=O)Nc2ccc(Oc3cccnc3)cc2)CC1 | inactive
Cc1ccc(C2(c3ccc(C)cc3)CC2C(=O)Nc2ccc([N+](=O)[O-])cc2O)cc1 (stereo not given) | 19 µM (active)
CC1=C(C(=O)OC(C)(C)C)C(c2ccc3ccccc3c2)NC(=O)N1C (stereo not given) | inactive
Nc1nnc(COc2ccc(Br)cc2Br)s1 | inactive
N#Cc1cccc(NC(=O)COC(=O)c2cc(S(=O)(=O)Nc3ccccc3Cl)ccc2O)c1 | 12 µM (active)
Cc1ccc(CCNC(=O)CN2C(=O)COc3ccc(S(=O)(=O)N4CCC(C)CC4)cc32)cc1 | inactive
CCN(C(=O)c1cc2c(=O)n3ccccc3nc2n1C)C1CCCCC1 | inactive
COc1ccc(-c2c(C(F)(F)F)[nH]n3c(=O)cc(-c4ccccc4)nc23)cc1 | 19 µM (active)
O=C(/C=C/c1ccc(Cl)cc1Cl)NCCSCc1ccccc1 | 21.3 µM (active)
Nc1nc(SCC(=O)NCC2CCCO2)[nH]c(=O)c1NC(=O)c1ccc(F)c(F)c1 (stereo not given) | inactive
COc1ccc(CCNC(=O)c2ccc(-c3ccc([N+](=O)[O-])cc3Cl)o2)cc1OC | 23.9 µM (active)
COc1cccc(OCC(O)CN2CC(C)CC(C)C2)c1 (stereo not given) | inactive
CCN(CC)c1ccc(NC2=C(Cl)C(=O)c3ccccc3C2=O)cc1 | 23.9 µM (active)
Cc1ccc(Cl)cc1NC(=O)c1cc2ccccc2cc1O | 3.79 µM (active)
Cc1onc(-c2c(Cl)cccc2Cl)c1C(=O)N1CCc2ccccc2C1 | inactive
Cc1cc(C)cc(C(=O)NC(CC(N)=O)c2ccc(NCCN3CCCC3)c([N+](=O)[O-])c2)c1 (stereo not given) | inactive
N#Cc1c(C(F)(F)F)cc(-c2ccc(Cl)cc2)[nH]c1=O | 10.7 µM (active)
Cc1ccc(S(=O)(=O)NCCNS(=O)(=O)c2ccc(C)cc2)cc1 | inactive
CC1=CC(=O)C(C(C)C)=C/C1=N/OS(=O)(=O)c1ccccc1 | 8.49 µM (active)
COc1ccc(NC2CCCN(C(=O)CCc3cccc(F)c3)C2)cc1 (stereo not given) | inactive
CC(=O)C1=C(O)C(=O)N(c2ccc(O)cc2)C1c1cccc(F)c1 (stereo not given) | inactive
COc1ccccc1CNS(=O)(=O)c1ccc(-n2cccn2)cc1 | inactive
O=C(Nc1ccc(Cl)c(S(=O)(=O)N2CCOCC2)c1)c1ccc(OCC2CCCO2)cc1 (stereo not given) | 15.1 µM (active)
CC(C)OCCCn1c(=O)c2ccccc2n2c(CCC(=O)NC3CCN(Cc4ccccc4)CC3)nnc12 | inactive

SMILES | Potency
COC(=O)c1sc(-c2ccc(C(C)(C)C)cc2)cc1NC(=O)/C=C/C(=O)O | 26.9 µM (active)
CC(C)(C)NC(=O)C(c1ccc(O)cc1)N(Cc1ccccc1)C(=O)CCC(=O)Nc1nccs1 (stereo not given) | inactive
COc1ccc(CC(=O)Nc2cccc(-c3nnc(-c4cccc(C)c4)o3)c2)cc1OC | 4.26 µM (active)
O=C(c1ccc(Cl)c(S(=O)(=O)N2CCCCC2)c1)N1CCCC1 | inactive
CN(C)C(=O)[C@H]1C[C@H]1[C@@H](O)[C@H](CO)NC(=O)[C@H](COCc1ccccc1)NC(=O)OC(C)(C)C | inactive
O=C(O)c1nn(CC(=O)N2CCN(c3ncc(C(F)(F)F)cc3Cl)CC2)c(=O)c2ccccc12 | 21.3 µM (active)
O=[N+]([O-])c1c(NCCO)cc(Sc2nc3ccccc3s2)c2nonc12 | 23.9 µM (active)
C=CC(C)(C)c1c2occc2c(O)c2ccc(=O)oc12 | 16.9 µM (active)
O=C1NC(=S)S/C1=C\c1ccc(SCc2ccccc2)o1 | 6.01 µM (active)
Cc1ccc(-c2nc3ccc(C(=O)O)cc3nc2-c2ccc(C)cc2)cc1 | 23.9 µM (active)
CC(=O)N/N=C\c1ccccc1OC/C=C/c1ccccc1 | inactive
O=C(CN1C(=O)NC2(CCCCCC2)C1=O)N1CCC(Cc2ccccc2)CC1 | 21.3 µM (active)
COC(=O)c1sc(-c2ccc(Cl)cc2)cc1NC(=O)/C=C/C(=O)O | 30.1 µM (active)
Cc1cc(C#N)c(SCC(N)=O)nc1-c1ccc(F)cc1 | inactive
CC(=O)c1cccc(NS(=O)(=O)c2cc(-c3cnc(C4CC4)o3)ccc2C)c1 | 21.3 µM (active)
COc1cccc(N2CCN(c3ncnc4c3cnn4-c3ccc(C)cc3C)CC2)c1 | 10.7 µM (active)
CCn1nc(C)cc1-c1nnc(Sc2ncc([N+](=O)[O-])s2)n1C | 15.1 µM (active)
CC(CNC(=O)c1cc(COc2ccc3ncccc3c2)on1)c1ccccc1 (stereo not given) | 23.9 µM (active)
CC(C)Nc1ncnc2c1nnn2Cc1ccccc1 | inactive
COc1ccc(Cl)cc1NC(=O)C1CCN(C(=O)C2CC(=O)N(c3ccc(C)cc3)C2)CC1 (stereo not given) | inactive
CCOC(=O)COc1ccccc1/C=C\[N+](=O)[O-] | 30.1 µM (active)
CCCn1c(COc2ccccc2OC)nc2ccccc21 | inactive
COC(=O)CN1C(=O)COc2ccc(S(=O)(=O)N3CCCC3)cc21 | inactive
O=C(Nc1ccc(Br)cc1)c1cccc(S(=O)(=O)Nc2cnc3ccccc3c2)c1 | 21.3 µM (active)

SMILES | Potency
COc1ccc(CCNC2=C(Cl)C(=O)N(CCc3ccccc3)C2=O)cc1OC | 26.9 µM (active)
N#CC(C#N)=NNc1ccc(S(=O)(=O)N2CCCCC2)cc1 | 3.01 µM (active)
CC(NC(=O)/C(C#N)=C/c1ccc([N+](=O)[O-])o1)c1ccccc1 (stereo not given) | 30.1 µM (active)
Cc1ccc(C(=O)N2c3ccccc3N(Cc3ccccc3)C(=O)C2(C)C)cc1 | 16.9 µM (active)
NC(=O)c1cc(S(=O)(=O)NCc2ccc(F)cc2)cs1 | inactive
Nc1nc(SCC(=O)Nc2ccc([N+](=O)[O-])cc2)[nH]c(=O)c1NC(=O)c1ccc(Br)cc1 | inactive
COc1cccc(CN(C)C(=O)c2ccc(OCC(=O)Nc3cccc(C(F)(F)F)c3)c(OC)c2)c1 | 23.9 µM (active)
O=[N+]([O-])c1ccc(NC(=S)NCCc2ccc(F)cc2)cc1 | 9.53 µM (active)
C=CCSc1nsc(NC(=O)Nc2ccc(F)cc2)n1 | 7.57 µM (active)
CSCC[C@H](NC(=O)c1ccc(Cl)c(S(=O)(=O)N2CCCC2)c1)c1nc2ccccc2[nH]1 | inactive
Cc1ccc(-n2c(Cl)c(Cl)nc(Cl)c2=O)cc1 | 26.9 µM (active)
COc1ccccc1C(=O)Nc1nnc(SCC(=O)NC2CCCC2)s1 | inactive
N#Cc1ccc(C(=O)Nc2nc(-c3cccs3)c(C(=O)C(F)(F)F)s2)cc1 | 6.01 µM (active)
Oc1c(Cl)cc(Cl)c(Cl)c1Cc1c(O)c(Cl)cc(Cl)c1Cl | 2.13 µM (active)
O=C(NCc1ccc(F)cc1)c1ccncc1 | inactive
c1ccc(C(c2nnnn2Cc2ccco2)N2CCN(c3nc4ccccc4s3)CC2)cc1 (stereo not given) | inactive
O=C(NCc1cccc(Cl)c1)c1cc(COc2ccc3ncccc3c2)on1 | 9.53 µM (active)
COC(=O)c1ccc(NC(=O)Nc2ccc(F)c(Cl)c2)cc1 | 19 µM (active)
COc1ccc(/C=C/C(=O)N2CCN(C)CC2)cc1OC | inactive
Cc1ccc(CCNC(=O)C2CCN(S(=O)(=O)c3cccc4cccnc34)CC2)cc1 | inactive
NC(=O)CSc1oc(-c2ccco2)nc1S(=O)(=O)c1ccccc1 | inactive
COc1cc2ccccc2cc1C(=O)N1CCCC1 | inactive
Cc1ccc(S(=O)(=O)c2c(C(=O)c3ccccc3)cnc3cc4c(cc23)OCCO4)cc1 | inactive
CC1CC(C)CN(CCCNC(=O)CN2C(=O)COc3ccc(S(=O)(=O)N4CCOCC4)cc32)C1 (stereo not given) | inactive

SMILES | Potency
Cc1ccc(CNS(=O)(=O)c2ccc(CN3C(=O)c4cccnc4C3=O)s2)o1 | inactive
Cc1ccc(OCc2nnc(NC(=O)c3cccnc3)s2)cc1 | inactive
CCCC(=O)Nc1nnc(CCc2ccccc2)s1 | inactive
O=C(c1cc(COc2cccc3cnccc23)on1)N1CCCC(CCCO)C1 (stereo not given) | 13.5 µM (active)
O=C(COc1ccc(Cl)cc1)NCc1nnc(SCC(=O)NC2CCCCC2)o1 | inactive
COC(=O)c1cc(=O)n(-c2c(Cl)cc(C(F)(F)F)cc2Cl)[nH]1 | inactive
C1=C(CCNc2ncnc3c2[nH]c2ccccc23)CCCC1 | 23.9 µM (active)
Cc1cccc(C)c1NC(=O)N1CCC(C(=O)c2ccc(F)cc2)CC1 | inactive
O=C(NNC(=O)c1n[nH]c(=O)c2ccccc12)c1ccc(Br)cc1 | inactive
Cc1ccc(OCc2cc(C(=O)NCC3COCCO3)no2)cc1C (stereo not given) | inactive
CC(C)(C)OC(=O)NCCCCCc1cn([C@@H](CO)C(=O)NCCCCCCCCCCC(=O)N2CCN(C(=O)OC(C)(C)C)CC2)nn1 | 16.9 µM (active)
O=C(Nc1nnc(C(F)(F)F)s1)c1ccc(Br)s1 | 10.7 µM (active)
O=C(Cn1ncc2c([nH]c3ccccc32)c1=O)NCC1CCN(Cc2ccc(F)cc2)CC1 | inactive
Cc1cc(NC(=O)c2ccccc2)c(Cl)cc1N | inactive
Cc1cccc2c1-c1sc(C(=O)NCCCN3CCCC(C)C3)cc1CO2 (stereo not given) | inactive
O=C(NCc1cccnc1)c1nc(-c2ccccc2)n(-c2ccccc2)n1 | inactive
O=c1cc(-c2ccccc2)nc2c(-c3ccccc3)c(C(F)(F)F)[nH]n12 | 6.01 µM (active)
COCC(C)NC(=O)C1c2ccccc2Oc2ccccc21 (stereo not given) | inactive
CC(Oc1ccc(Cl)cc1Cl)c1nc(-c2ccc(NC(=O)c3cccnc3)cc2)no1 (stereo not given) | 21.3 µM (active)
CC(C)C1Nc2ccc(C(=O)N3CCN(c4ccccn4)CC3)cc2NC1=O (stereo not given) | inactive
COc1ccc(CNC(=O)CCS(=O)(=O)c2ccc3c(c2)CCN3C(C)=O)cc1 | inactive
CCCCNC(=O)CC1C(=O)N(Cc2ccccc2)C(C)c2nc3ccccc3n21 (stereo not given) | inactive
COCC(=O)N1CCC(n2nccc2NC(=O)c2ccccc2OC)CC1 | inactive
